Measurements from ChEMBL document CHEMBL4513216, “Probing the Open Global Health Chemical Diversity Library for Multistage-Active Starting Points for Next-Generation Antimalarials” (ACS Infect Dis, 2020).
Screen size: about 69,000 compounds; about 8,600 (12%) showed an effect of 50% or more. The entries come from a sample that favours strong results as a whole.

Tested on: Plasmodium berghei
Assay: Screen against P. berghei liver stage (PbLuc), transformed with Luciferase, at 10uM
Assay type: functional, HepG2
Conditions: tested at 10 uM

| Compound | INHIBITION |
| --- | --- |
| CN(C)C1CC2(CCN(C(=O)C3(C#N)CC3)CC2)c2ccccc21 (centres undefined) | 57.5% |
| Cc1nn(C)c(C)c1C1COCCN1C(=O)CCc1ccccc1 (centres undefined) | 5.7% |
| CC1=C(C#N)C(=O)N(C)C(=O)/C1=C\C1=Cc2ccccc2OC1 | 92.5% |
| NC(=O)Cn1cc(NC(=O)N2CCN(c3ccc(F)cc3)CC2)cn1 | 7.333% |
| CCc1noc(CC)c1CNC(=O)Nc1ccc2[nH]nnc2c1 | 27.2% |
| CCn1ncc(NC(=O)CCn2ncc3c(Cl)cccc32)c1C | 9.32% |
| O=C1CCC(C(=O)N2CCOC(Cc3cccc4ccccc34)C2)=NN1 (centres undefined) | 53.7% |
| O=S(=O)(c1cn[nH]c1)N1C[C@@H](O)[C@H](N2CCc3ccccc3C2)C1 | -51.3% |
| O=C(NC1CCNCC1)C1(N2CCCCC2)Cc2ccccc2C1 | 26.9% |
| Cc1cccnc1NCCNc1cc(C(C)C)nc2ccnn12 | 43.9% |
| O=C(CC1CCCC1)N1C[C@@H]2CN(Cc3ccoc3)CCO[C@@H]2C1 | 34.6% |
| O=C(c1ncccn1)N1CCC[C@]2(C[C@@H](OCC3CC3)CO2)C1 | 34.6% |
| CC(=O)Nc1cccc(OCCNC(=O)N(C)Cc2ccncc2)c1 | 57.7% |
| CC(=O)N1Cc2ccccc2CC2(CCCCN2C)C1 (centres undefined) | 42.4% |
| CCc1nccn1CCNC1CCN(c2nc3ccc(Cl)cc3s2)CC1 | 78.1% |
| Cc1cc(C)n(CC(=O)N2CCC(c3nc(C(C)C)no3)CC2)n1 | -6.42% |
| COc1ccc(C)cc1CN1CCn2cccc2C1C (centres undefined) | 84.2% |
| CCC(=O)NCC(=O)NCC1(c2c(F)cccc2F)CCCC1 | -3.59% |
| COc1cccc(-c2cccc(N3CCC(N[C@@H]4CCOC4)CC3)c2)c1 | 53.7% |
| O=c1[nH]c2nc(N3CCOCC3)ncc2c(=O)n1-c1cccc(F)c1 | 31.7% |
| CC1CN(CCOc2cccc(C#N)c2)CCN1Cc1nccn1C (centres undefined) | -3.2% |
| COc1ccc(C2OC(COc3ccc(C)cc3)=NN2C(C)=O)cc1 (centres undefined) | -13.6% |
| O=C(c1ccc(Cl)s1)N1CCCn2nc(CN3CC[C@H](F)C3)cc2C1 | 45% |
| Cc1ccc2c(c1)C(NC(=O)N(C)C)CC21CCN(CC2CC2)CC1 (centres undefined) | 22.4% |
| COc1cccc2c1ccn2CCNC(C)=O | 21% |

| Compound | INHIBITION |
| --- | --- |
| COCCCNc1c(-c2ccc(Cl)cc2)c(=O)c1=O | 60.8% |
| Nc1nc(N)c2c(n1)OC1(CCN(C(=O)CC3CCCNC3)CC1)C2 (centres undefined) | 27.1% |
| CCN(C(=O)c1nc2c(s1)CCCN2C(C)=O)C(C)C | 5.68% |
| CN(Cc1cccc(C#N)c1)Cc1nc2c(cnn2C)c(=O)[nH]1 | 44.3% |
| Cn1cc(-c2cnc(N3CCOCC3)nc2)cc1C(=O)NCCC#N | 47.4% |
| O=C(NCC1CC1)C1=NOC2(CCN(Cc3ccc(Cl)c(F)c3)C2)C1 (centres undefined) | 38.5% |
| Cc1nnc2n1CCN(C(=O)c1ccnc(N(C)C)c1)C2 | 21.6% |
| c1ncn(Cc2cnc3n2CCN(Cc2ccsc2)CC3)n1 | 37% |
| O=C(c1cccnc1)N1CCC2(CNS(=O)(=O)c3cnccc3O2)C1 (centres undefined) | 37.5% |
| COc1ccc(CNC(=O)Nc2ccc(S(=O)(=O)C(F)F)cc2)cc1 | 66.2% |
| CSCCC(NC(=O)c1ccc2ccccc2n1)C(=O)NC(C)C (centres undefined) | 40.5% |
| COCCC(=O)NCC1CCC(C(c2ccccn2)N(C)C)CC1 (centres undefined) | 3.48% |
| Cc1ccc(C(=O)N2CCC3(CC2)COC(COc2ccccn2)C3)o1 (centres undefined) | -9.1% |
| Cc1nc2ncccn2c1C(=O)N1CCc2[nH]cnc2C1 | 22.5% |
| Cc1nc(CCN(C)C(=O)CCNC(=O)c2ccccc2F)no1 | 43.9% |
| Cc1occc1C(=O)N1CCn2c(Cn3cncn3)cnc2C1C (centres undefined) | 6.55% |
| Cc1nnc(NCC2(c3ccccc3)CCC2)c(C#N)c1C | 92.1% |
| COc1ccc(CCCN(C)C(=O)c2cc(Cl)c[nH]2)cc1OC | 16.6% |
| Cc1noc(C)c1CN1CCO[C@H]2CN(C(=O)C3CCOCC3)C[C@H]21 | 29.4% |
| CC1CC(=O)c2cc(C(=O)N3CCc4ccccc4C3)c(=O)[nH]c2C1 (centres undefined) | 10.9% |
| O=C1[C@H]2CN(c3ncccn3)C[C@H]2CN1CCN1CCCC1 | 19.5% |
| O=C(c1cc(C2CC2)[nH]n1)N1CCN(Cc2ccc3c(c2)OCO3)CC1 | 9.54% |
| CCCn1c(C)c(CC(=O)N(C)CCO)c2c1CC(C)(C)CC2=O | 48.1% |
| CN(C)c1ccccc1C(=O)N1CCCC(c2cccc(C(=O)O)c2)C1 (centres undefined) | 33.4% |
| CNc1ccc(CC2CCCN(C(=O)c3cnccn3)C2)nn1 (centres undefined) | 32.3% |

| Compound | INHIBITION |
| --- | --- |
| CCOc1cc(CNc2cc(-c3nc(C)no3)ccn2)ccc1OC | 1.84% |
| O=C(C(CNCc1cccs1)c1ccccc1)N1CCOCC1 (centres undefined) | 5.85% |
| COc1ccc(C)cc1-c1[nH]c2ccccc2c1C(=O)O | 3.52% |
| Cc1ccc(CN2CC(O)CN(C(=O)C3CC3)CC2=O)cc1 (centres undefined) | 7.85% |
| CC(C)NS(=O)(=O)c1cc(C(=O)O)cc(-c2ccccc2F)c1 | -108% |
| CC(C)N1CC(c2ccnc(Nc3nccs3)n2)C1 | 29.49% |
| FC(F)(F)c1cc(C2CCN(c3cnccn3)CC2)n2ccnc2n1 | -7.98% |
| Cc1cc(C)n(-c2ccc(N3CCC4(CC3)OCCO4)nc2)n1 | -125% |
| O=C1CC2(CCCCN2C(=O)c2ccsc2)CN1CC1CC1 (centres undefined) | 37.4% |
| COc1ccc(CNC(C)c2cccc(Br)c2)c(OC)c1OC (centres undefined) | 70.5% |
| COCCN1CCC(c2ncc(C(=O)N3CCOCC3)c(C)n2)CC1 | -2.09% |
| O=S(=O)(c1cccnc1)N1CCN(Cc2nc(-c3cccs3)cs2)CC1 | 57.1% |
| O=c1cc(N2CCCCC2)cnn1CCCn1cccn1 | -54% |
| Cc1cc(C(=O)N2CCOCC2c2nc(C)c[nH]2)nc(O)n1 (centres undefined) | 27.75% |
| Cn1ncc(N2CCC(CNC3CC(c4ccccc4)C3)CC2)cc1=O (centres undefined) | 63.7% |
| O=C(NCC1CCS(=O)(=O)C1)N(Cc1ccncc1)C1CC1 (centres undefined) | -1.15% |
| CNCC(=O)N1CCCC(c2nccnc2Oc2cccc(F)c2)C1 (centres undefined) | 49.5% |
| O=C(c1ccc(-c2ccc(O)nc2)s1)N1CCCCCC1 | -13.87% |
| CCN(CC)CCNc1c(-c2ccccc2)c(=O)c1=O | 4.07% |
| Cc1cc(C)nc(Nc2cncc(C3CCCN(S(C)(=O)=O)C3)n2)n1 (centres undefined) | 29.2% |
| CN1CCCC[C@@H]2[C@H]1[C@@H](c1ccccc1)CCN2C(=O)c1ccccc1 | 59.7% |
| CS(=O)(=O)NCc1cn2c(n1)CN(Cc1cccnc1)CC2 | -12.2% |
| c1cn(-c2ccc(N3CCC(NC4CC4)CC3)cc2)cn1 | 56.2% |
| CCN(C)C1COC2(CCN(C(=O)c3ccc4[nH]ccc4c3)CC2)C1 (centres undefined) | -12.2% |
